luminol inh ctr: counter-screen for Nox1 inhibitors: inhibitors of luminol chemiluminescence | HRP/luminol/H2O2 chemiluminescence counterscreen | inhibition, % at 6.7 µM | hit rate 0.4% among 16,000; also: reference of the scale not given here
NOTCH ag: agonists of NOTCH signaling | NOTCH signaling luciferase reporter cells, luminescence | activation, % at 2.5 µM | hit rate 0.4% among 15,000 | AID 434982; in the data active = activation above about 2.2%
Nox1 inhibitor: inhibitors of human NADPH oxidase 1 (Nox1); hit rate 0.81% among 16,000; AID 1792; Q9Y5S8; inhibition, % at 6.7 µM; HT29 cells, luminol chemiluminescence ROS
PME-1 Maybr inh: PME-1 (human) inhibition, Maybridge primary screen; Q9Y570; recombinant PME-1, FP-Rh probe fluorescence polarization; inhibition, % at 9 µM; hit rate 0.5% among 16,000; AID 2291; in the data active = inhibition above about 30%
Target sequence (Q9Y570 whole entry, looked up): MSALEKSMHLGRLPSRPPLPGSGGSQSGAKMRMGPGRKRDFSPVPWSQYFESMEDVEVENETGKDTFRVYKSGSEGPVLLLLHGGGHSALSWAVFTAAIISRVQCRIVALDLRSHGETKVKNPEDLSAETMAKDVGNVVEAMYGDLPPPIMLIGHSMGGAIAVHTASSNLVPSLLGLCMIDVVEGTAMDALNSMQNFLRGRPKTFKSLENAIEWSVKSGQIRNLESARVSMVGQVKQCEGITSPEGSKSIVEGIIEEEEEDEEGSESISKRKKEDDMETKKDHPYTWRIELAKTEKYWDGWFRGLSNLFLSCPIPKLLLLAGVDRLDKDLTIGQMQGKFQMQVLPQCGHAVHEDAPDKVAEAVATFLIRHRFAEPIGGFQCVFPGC
A number is an active result. This is a sample that favours compounds with a hit; in the whole collection about 2.1% have one here. Rule as the data show it, unless noted: active = inhibition above about 75%; inactive = the rest.

Cc1onc(-c2ccccc2)c1C(=O)Oc1ccccc1N1CCOCC1 was read as luminol inh ctr inactive, NOTCH ag inactive, Nox1 inhibitor inactive and PME-1 Maybr inh inactive.
For Cn1ncc2c(NNC(=O)c3cc(Cl)cc(Cl)c3)ncnc21 the results were luminol inh ctr inactive, NOTCH ag inactive, Nox1 inhibitor inactive and PME-1 Maybr inh inactive.
C=CCn1c(SCC(=O)N2CCc3ccccc32)nnc1-c1ccc(Cl)cc1 was read as luminol inh ctr inactive, NOTCH ag inactive, Nox1 inhibitor inactive and PME-1 Maybr inh inactive.
COc1ccc(C(=O)N/N=C/c2cc(Cl)cc(Cl)c2O)cc1 was read as luminol inh ctr inactive, Nox1 inhibitor inactive and PME-1 Maybr inh inactive.
For COc1ccc(C(=O)NNc2c([N+](=O)[O-])cc(C(F)(F)F)cc2[N+](=O)[O-])cc1 the results were luminol inh ctr inactive, NOTCH ag inactive, Nox1 inhibitor 89 and PME-1 Maybr inh inactive.
O=C(Oc1ccccc1N1CCOCC1)c1cccs1 was read as luminol inh ctr inactive, NOTCH ag inactive, Nox1 inhibitor 98 and PME-1 Maybr inh inactive.
`O=C(N/N=C/c1cc(Cl)cc(Cl)c1O)C(=O)Nc1ccc(Cl)c(Cl)c1` gave luminol inh ctr inactive, NOTCH ag 4.1, Nox1 inhibitor inactive and PME-1 Maybr inh inactive.
`CSC(=CC(=O)c1ccncc1)SC` gave luminol inh ctr inactive, NOTCH ag 3.5, Nox1 inhibitor inactive and PME-1 Maybr inh inactive.
For C=CCn1c(SCC(=O)NNC(=S)NC)nnc1-c1ccccc1 the results were luminol inh ctr 89, NOTCH ag inactive, Nox1 inhibitor inactive and PME-1 Maybr inh inactive.
Screening CC1CC(NC(=S)NCCO)CC(C)(C)C1 (stereo not given) returned luminol inh ctr inactive, NOTCH ag inactive, Nox1 inhibitor inactive and PME-1 Maybr inh inactive.
`CC(=O)Nc1ccc(C)c(NS(=O)(=O)c2cc(Cl)ccc2Cl)c1` gave luminol inh ctr inactive, NOTCH ag inactive, Nox1 inhibitor inactive and PME-1 Maybr inh inactive.
For Cc1cc(Br)c(NC(=S)NNc2ccccc2)c(Br)c1 the results were luminol inh ctr inactive, NOTCH ag inactive, Nox1 inhibitor 100 and PME-1 Maybr inh inactive.
COc1cc(/C=N\n2c(C)n[nH]c2=S)cc(OC)c1OC was read as luminol inh ctr 101, NOTCH ag inactive, Nox1 inhibitor inactive and PME-1 Maybr inh inactive.
For O=C(CSc1nnc(SCC(=O)c2cccc([N+](=O)[O-])c2)s1)c1cccc([N+](=O)[O-])c1 the results were luminol inh ctr 92, NOTCH ag inactive, Nox1 inhibitor inactive and PME-1 Maybr inh inactive.
For Cc1cc(/C=N\NC(=O)CCc2ccc(O)cc2)c2c(C)ccc(C(C)C)cc1-2 the results were luminol inh ctr inactive, NOTCH ag inactive, Nox1 inhibitor inactive and PME-1 Maybr inh 49.
For CSc1cc(C(C)(C)C)[nH]n1 the results were luminol inh ctr inactive, NOTCH ag inactive, Nox1 inhibitor inactive and PME-1 Maybr inh inactive.
For Cn1c(=O)c2c(NCc3ccccc3)cc(=O)n(C)c2n(C)c1=O the results were luminol inh ctr inactive, NOTCH ag 8.5, Nox1 inhibitor inactive and PME-1 Maybr inh inactive.
`Cc1cc(S(=O)(=O)NNc2ncnc3c2cnn3C)c(C)cc1Cl` gave luminol inh ctr inactive, NOTCH ag inactive, Nox1 inhibitor 102 and PME-1 Maybr inh inactive.
For O/N=C1/CCCCC1Cn1ccnc1 (stereo not given) the results were luminol inh ctr inactive, NOTCH ag inactive, Nox1 inhibitor inactive and PME-1 Maybr inh inactive.
For CNc1ccc(Cl)cc1C(=O)NC1CC(C)CC(C)(C)C1 (stereo not given) the results were luminol inh ctr inactive, NOTCH ag 2.6, Nox1 inhibitor inactive and PME-1 Maybr inh inactive.
C/C(=N\O)c1sc2nc(C(F)(F)F)nn2c1C was read as luminol inh ctr inactive, NOTCH ag inactive, Nox1 inhibitor inactive and PME-1 Maybr inh inactive.
Screening O=C1C=C(I)C(=O)C=C1I returned luminol inh ctr inactive, NOTCH ag inactive, Nox1 inhibitor 86 and PME-1 Maybr inh inactive.
`CC(C)(C)CN/C(C#N)=C(/C#N)NCc1cccc(Cl)c1` gave luminol inh ctr inactive, NOTCH ag inactive, Nox1 inhibitor inactive and PME-1 Maybr inh inactive.
Screening Cn1c(SCC(=O)NCc2ccccc2)nnc1-c1ccc2nonc2c1 returned luminol inh ctr inactive, NOTCH ag inactive, Nox1 inhibitor inactive and PME-1 Maybr inh inactive.
For COc1cc2ncnc(NNS(=O)(=O)c3cc(C)c(Cl)cc3C)c2cc1OC the results were luminol inh ctr inactive, NOTCH ag inactive, Nox1 inhibitor 101 and PME-1 Maybr inh 32.
Screening CC(=O)c1ccc(NCN2C(=O)/C(=C\N(C)C)NC2=S)cc1 returned luminol inh ctr inactive, NOTCH ag inactive, Nox1 inhibitor 100 and PME-1 Maybr inh inactive.
For COc1ccc(OCC2CN=C(c3ccccc3CO)O2)cc1 (stereo not given) the results were luminol inh ctr inactive, NOTCH ag inactive, Nox1 inhibitor inactive and PME-1 Maybr inh inactive.
`COc1ccc(C(=O)CSc2n[nH]c(=O)n2Cc2ccco2)cc1` gave luminol inh ctr inactive, NOTCH ag 2.2, Nox1 inhibitor inactive and PME-1 Maybr inh inactive.
Screening Cc1cc(C(F)(F)Sc2ccc(Cl)cc2)n[nH]1 returned luminol inh ctr inactive, NOTCH ag inactive, Nox1 inhibitor inactive and PME-1 Maybr inh inactive.
`CS/C(N)=C(\C#N)C(C)=O` gave luminol inh ctr inactive, NOTCH ag inactive, Nox1 inhibitor inactive and PME-1 Maybr inh inactive.
`O=C(CCc1ccc(O)cc1)NNc1c([N+](=O)[O-])cc(C(F)(F)F)cc1[N+](=O)[O-]` gave luminol inh ctr inactive, NOTCH ag inactive, Nox1 inhibitor inactive and PME-1 Maybr inh inactive.
For C=CCn1c(SCc2n[nH]c(=S)n2C)nnc1-c1ccccc1 the results were luminol inh ctr 82, NOTCH ag inactive, Nox1 inhibitor inactive and PME-1 Maybr inh inactive.
For O=C(Nc1ccccc1C(=O)NCc1ccccn1)c1ccc([N+](=O)[O-])o1 the results were luminol inh ctr inactive, NOTCH ag inactive, Nox1 inhibitor inactive and PME-1 Maybr inh inactive.
Screening CSC(=CC(=O)c1ccc(Cl)cc1)SC returned luminol inh ctr inactive, NOTCH ag inactive, Nox1 inhibitor inactive and PME-1 Maybr inh inactive.
`O=C(NNc1c([N+](=O)[O-])cc(C(F)(F)F)cc1[N+](=O)[O-])c1ccccc1-n1cccc1` gave luminol inh ctr inactive, NOTCH ag inactive, Nox1 inhibitor 102 and PME-1 Maybr inh inactive.
Screening COc1ccccc1N1CCN(C(=O)C(C)N2CCCc3cc(C)ccc32)CC1 (stereo not given) returned luminol inh ctr inactive, NOTCH ag inactive, Nox1 inhibitor inactive and PME-1 Maybr inh 71.
For O=C(Oc1ccccc1N1CCOCC1)c1cccnc1Oc1ccccc1 the results were luminol inh ctr inactive, NOTCH ag inactive, Nox1 inhibitor 79 and PME-1 Maybr inh inactive.
COC(=O)COc1cc(OC)ccc1C(=O)OC was read as luminol inh ctr inactive, NOTCH ag inactive, Nox1 inhibitor inactive and PME-1 Maybr inh inactive.
Screening C/C(N)=N\S(=O)(=O)c1cc(Cl)c(Oc2ccc([N+](=O)[O-])cc2)c(Cl)c1 returned luminol inh ctr inactive, NOTCH ag inactive, Nox1 inhibitor inactive and PME-1 Maybr inh inactive.
Screening O=C(CSc1n[nH]c(=O)n1Cc1ccco1)Nc1ccccc1 returned luminol inh ctr inactive, Nox1 inhibitor inactive and PME-1 Maybr inh inactive.
`O=C(Oc1ccccc1N1CCCCC1)c1ccco1` gave luminol inh ctr inactive, NOTCH ag inactive, Nox1 inhibitor 83 and PME-1 Maybr inh inactive.

Assay outcomes (PubChem)
